Source: PubChem BioAssay (National Center for Advancing Translational Sciences (NCATS))
The list is not random: actives were taken first. Their share in the collection is about 2.2%.
FUS suppressor: qHTS for Suppressors of FUS Proteinopathy: Primary screen using FUS-linked yeast assay. 0.24% of 390,000 active. Potency, µM (highest dose often 76.6 µM), usual class: activators. S. cerevisiae FUS-expressing, growth rescue, OD600, 24 h. AID 1347120, 2019; further: nearly all actives have a fitted effect of over 55% in size
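FUS-expressing yeast, raffinose-pregrown, induced in 2% galactose minimal medium at OD 0.005; compounds in a dilution series, 24hr at 30C. Growth restoration read as absorbance at 600 nm. CP55940 positive control, DMSO negative.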
Mito fusion yeast: qHTS Assay for Small Molecule Inhibitors of Mitochondrial Division or Activators of Mitochondrial Fusion; Potency, µM (top dose mostly 46.1 µM), most hits filed as activators; S. cerevisiae fusion-defective mutant growth rescue, CellTiterGlo 48 h; 0.23% of 320,000 active; AID 485298, 2010; further: nearly all actives have a fitted effect of over 45% in size
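Luminescent cell viability in 1536-well qHTS format served as the measure of rescued growth in ts fusion-mutant S. cerevisiae cultured on non-fermentable YPEG for 48 hours at 37C.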
Abeta rescue: qHTS for compounds that reverse cellular toxicity of Amyloid beta (A-beta) peptide in yeast: Primary Screen | Potency, µM (series often up to 46.1 µM), usual class: activators | yeast expressing A-beta42, growth rescue, OD600, 48 h; response scale: 0% DMSO, 100% iron-clioquinol control | 0.063% of 410,000 active; further: nearly all actives have a fitted effect of over 55% in size
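Yeast A-beta toxicity model in growth medium with pinned compounds, 48 h at 30 C; growth read as absorbance at 600 nm. Normalized to FeCl3/clioquinol equimolar mix (positive) and DMSO (negative).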
TDP-43 yeast inh: qHTS of TDP-43 Inhibitors; TDP-43 expressing yeast growth rescue, BacTiter-Glo, 24 h; Potency, µM (doses to about 46.1 µM), most hits filed as activators; 1.8% of 410,000 active; further: nearly all actives have a fitted effect of over 50% in size
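Luminescence from BacTiter-Glo reports growth of TDP-43-expressing yeast after 24 hr at 30 deg C with compound. Cells were raffinose-pregrown to mid-log, then seeded in galactose medium at OD600=0.02.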
aSyn rescue: qHTS of alpha-syn Inhibitors | Yeast expressing alpha-synuclein, growth rescue, BacTiter-Glo, 24 h | Potency, µM (top dose mostly 46.1 µM), usual class: activators | 0.14% of 370,000 active; further: nearly all actives have a fitted effect of over 65% in size
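Rescue of yeast growth: cells expressing toxic alpha-synuclein, induced in galactose at OD600 0.02, incubated with compound 24 h at 30 C. ATP luminescence quantified growth; inhibitors of toxicity appear as activators.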
Hits are given with their value; n = inactive; u = inconclusive; x = no result given; [ ] = another dose, or the depositor's remark. The call rests on the fitted dose curve; in most records, active means well fitted curve in the direction sought with a large enough effect; inconclusive means small, poorly fitted or top-dose-only effect, or another doubt; inactive means no such curve, though single readings can be large; an effect the other way counts as inactive or inconclusive.

SMILES	FUS suppressor	Mito fusion yeast	Abeta rescue	TDP-43 yeast inh	aSyn rescue
O=C(Cc1c(Cl)cccc1Cl)Nc1ccncc1Cl	n	n	n	11µM	n
Cc1ccc(C(=O)Nc2ccccc2)cc1S(=O)(=O)Nc1ccc(Br)cc1	n	x	n	13µM	x
CC1(C)CC2(CCO1)N1CC3(C)CN2CC(C)(C1)C3=O (stereo not drawn)	x	x	n	3.2µM	n
COc1ccc(/C=N/NC(=O)c2ccc(NC(C)=O)cc2)cc1COc1ccc(F)cc1F	25.1µM	n	n	n	n
Cc1ccc(CNC(=O)C2CCN(c3ncnc4c3nc3n4CCCCC3)CC2)cc1	n	x	n	n	x
CC(=O)c1cccc(Nc2nc(-c3sc(N)nc3C)cs2)c1	n	n	n	n	n
CC1(C(=O)N2CCC(Oc3cccnc3)CC2)CC1	n	x	x	x	x
CC(=O)c1cnn(-c2ccccc2)c1C	n	n	n	n	n
Cc1ccc(CCNC(=O)c2cc(-c3ccccc3)n[nH]2)cc1	n	x	n	n	x
Fc1cccc(Cn2ccc(-c3ccc4c(c3)OCO4)n2)c1	n	n	n	12.6µM	n
O=C(Cc1ccc2ccccc2c1)NO	x	x	x	x	n
COc1ccc(OC(=O)c2nc(SCc3ccc(C)cc3)ncc2Cl)cc1	n	x	n	n	x
O=C(N/N=C/C(Br)=C/c1ccccc1)C1CC1	n	n	n	22µM	n
CN=c1scc(-c2cccs2)n1/N=C/c1ccccc1O	x	n	n	n	n
CCc1nc2nc(C)cc(Nc3cccc(C)c3C)n2n1	n	x	n	n	x
Cc1c(C(=O)NCc2ccc(Cl)cc2)sc2nc3n(c(=O)c12)CCCC3	n	x	n	u	x
N#CCC(=O)NNC(=S)NC(=O)C(c1ccccc1)c1ccccc1	n	n	n	n	n
COc1ccc(C(=O)CC2(O)C(=O)N(Cc3ccccc3Cl)c3ccccc32)cc1 (stereo not drawn)	n	x	n	32µM	n
Cc1c(C(=O)N(Cc2ccc(Cl)cc2)C2CCS(=O)(=O)C2)oc2ccccc12 (stereo not drawn)	u	14.1µM	n	u	u
COc1ccc(-c2cn3cccnc3n2)cc1NC(=O)c1c(F)cccc1F	n	x	n	n	x
COc1ccc(-c2csc(Nc3ccccn3)n2)cc1OC	n	n	n	12.6µM	n
COC(=O)NNC(=O)c1ccc(C)c(Br)c1	x	n	u	20µM	n
c1csc(-c2nc(N3CCN(Cc4ccc5c(c4)OCCO5)CC3)c3ccccc3n2)c1	x	x	x	x	n
Cc1cc(C)cc(NS(=O)(=O)c2cnc(Cl)c(Cl)c2)c1	n	n	n	35.5µM	n
O=C(CSc1nnc(-c2cccnc2)n1C1CCCCC1)NC1CCCCCC1	n	x	x	x	x
SMILES	FUS suppressor	Mito fusion yeast	Abeta rescue	TDP-43 yeast inh	aSyn rescue
Fc1ccc(CNc2cc(-c3ccccc3)nc3nncn23)cc1	u	x	n	18µM	x
Cc1nn(-c2ccccc2C(=O)O)c(=O)c2ccccc12	n	n	n	n	n
CCOC(=O)[C@]12CCC=C1N(CCC1=CCCCC1)C(=O)[C@H](CC(=O)NCCCOC)C2	n	x	n	n	n
CN1C(=O)c2cc(NC(=O)Nc3ccccc3)ccc2OC[C@H]2O[C@@H](CC(=O)N[C@H]3CCN(Cc4ccccc4)C3)CC[C@@H]21	n	x	x	x	x
CCCCCCc1c[nH]c2ccc(O)c(-c3ccccc3)c12	n	x	x	x	x
Cc1ccc(Cc2nc3ccccc3nc2SCC(=O)N2CCCCC2C)cc1 (stereo not drawn)	u	x	n	35µM	x
Cc1ccc(SC2=C(C(=O)O)CCCC2)cc1	n	n	n	10µM	n
Cc1sc2nc(CSc3ccccc3)nc(N3CCOCC3)c2c1C	n	n	n	11µM	n
CCC(NC(=S)NCc1ccc(F)cc1)c1ccc(C(C)C)cc1 (stereo not drawn)	n	n	7.1µM	n	n
COC(=O)c1ccc2nc(-c3cccc(Cl)c3)c(Cc3ccccc3OC)n2c1	n	x	n	35.5µM	n
CN(C)c1cccc(/C=C2\CC3(OC(=O)C4CCCC4)CCCN2C3)c1 (stereo not drawn)	n	x	x	x	x
CCCNC(=O)c1c(NC(=O)c2ccccc2)sc2c1CCC(C(C)(C)C)C2 (stereo not drawn)	n	x	n	n	x
COc1ccc2c(c1)OC[C@H]1[C@H]2N2C(=O)c3cc(Cl)ccc3NC(=O)[C@@]2(C)[C@H]1c1ccccc1	n	n	n	4.5µM	n
O=C(NNC(=S)NC(=O)c1ccco1)c1ccc(F)cc1	n	n	n	u	n
CCNC(=O)OCCN1C(=O)CCC12CCC(c1ccc(Cl)cc1)CC2 (stereo not drawn)	n	x	x	x	x
Cc1ccc(-c2nonc2NC(=O)c2ccco2)cc1C	n	x	n	20µM	x
NC(=NC(=O)/C=C/c1ccccc1Br)N(CC#Cc1ccccc1)CC#Cc1ccccc1	n	x	x	x	x
COCCCNC(=O)C[C@H]1C[C@@]2(C(=O)OC)C(=C[C@H](C(C)(C)C)O[C@@H]2C)N(Cc2ccco2)C1=O	n	x	x	x	x
CCOc1ccc(C(C)NC(=S)NCc2ccc(Cl)cc2)cc1 (stereo not drawn)	n	n	u	n	n
CCC(C)Sc1nc2c(c(=O)n1C)SC(C)C2 (stereo not drawn)	n	n	n	18µM	n
Cc1ccc(S(=O)(=O)N2CCCc3cc(NS(=O)(=O)c4ccccc4)ccc32)cc1	n	x	n	n[9.22 µM]	x
Cc1ccc(N2C(=O)c3ccccc3C2Nc2ccc(S(=O)(=O)N3CCCCC3)cc2)nc1 (stereo not drawn)	35.5µM	n	n	u	n
CC(O)(c1ccccc1)c1nc(-c2cccc(C#N)c2)cs1 (stereo not drawn)	n	x	u	20µM	n
O=C(CSC1=NNC(c2ccccn2)S1)Nc1ccc(C(F)(F)F)cc1 (stereo not drawn)	n	n	u	n	7.9µM
Cc1cc(N/N=C/c2cccc([N+](=O)[O-])c2)nc(-n2nc(C)cc2C)n1	n	n	n	n	n
Cc1cc(C)n2nc(-c3cccc(Br)c3)cc2n1	n	n	n	11.2µM	n
Cc1cc(-c2ccc(C)c(S(=O)(=O)NCc3cccs3)c2)on1	n	x	n	n	x
COC(=O)c1cccc(CN2C(=O)C(C)Oc3ccc(C)cc32)c1 (stereo not drawn)	n	x	n	18µM	n
O=c1cc(C(O)C[N+](=O)[O-])occ1OCc1ccccc1 (stereo not drawn)	32µM	x	n	n	n
CCOc1ccc(CN(C(=O)c2cc(=O)c3cc(Cl)ccc3o2)C2CCS(=O)(=O)C2)cc1 (stereo not drawn)	31.6µM	x	n	n	x
